Screening results deposited in PubChem by National Center for Advancing Translational Sciences (NCATS).
Shown are actives, neighbours in structure and some others; about 10% of the full set was active somewhere.
12-hLO inh: inhibitors of human 12-lipoxygenase (ALOX12); P18054; purified 12-hLO, xylenol orange hydroperoxide absorbance; Potency, µM (series often up to 57.1 µM), for the others: at the top dose activity change, negative = inhibition, actives largely listed as inhibitors; 0.12% of 150,000 active; active means well fitted inhibition curve with a large enough effect; inconclusive means small, poorly fitted or top-dose-only effect; further: potency means the concentration at half of the fitted maximal effect; nearly all actives have a fitted effect of over 55% in size
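Hydroperoxide formation by human 12-lipoxygenase from 40 uM arachidonic acid was followed colorimetrically via ferric-xylenol orange complex, using the 573/405 nm absorbance ratio. Enzyme concentration was 150 nM, with 30 min reaction at room temperature.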
PNC inhibitor: blocks assembly of the perinucleolar compartment | AID 2417 | PC3M PTB-GFP, PNC prevalence imaging, 16 h; stronger effect = lower value | 3.1% of 140,000 active | activity change (PNC), negative = inhibition, % at 10 µM;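 active means readout at or below -70, meaning at least 70% loss of cells showing the perinucleolar compartment, a nuclear body marking cancer cells; inconclusive means readout between -30 and a set limit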;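 further: plate controls were DMSO wells for no effect and camptothecin positive control wells for full effect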
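Compounds are pinned in duplicate onto adhered PC3M cells stably expressing GFP-tagged PTB and incubated 16 h at 37 C. Cells are then fixed, nuclei stained with Hoechst, and PNC-positive cells counted.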
ALDH1A1 block: blocks purified human ALDH1A1 activity. 7.3% of 220,000 active. Purified ALDH1A1, NADH fluorescence, propionaldehyde substrate. Potency, µM (titrated, usually from 75.3 µM), without a hit: at the top dose activity, negative = inhibition, actives largely listed as inhibitors. AID 1030;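 further: potency means the concentration at half of the fitted maximal effect; plate controls were no enzyme wells and a reference inhibitor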
HPGD block: inhibitors of human 15-hydroxyprostaglandin dehydrogenase (HPGD) | AID 894 | purified HPGD, NADH fluorescence kinetic, PGE2 substrate | Potency, µM, without a hit: at the highest dose activity change, negative = inhibition, most hits filed as inhibitors | 4.3% of 150,000 active; further: potency means the concentration at half of the fitted maximal effect
Target sequence (P15428 whole entry, looked up): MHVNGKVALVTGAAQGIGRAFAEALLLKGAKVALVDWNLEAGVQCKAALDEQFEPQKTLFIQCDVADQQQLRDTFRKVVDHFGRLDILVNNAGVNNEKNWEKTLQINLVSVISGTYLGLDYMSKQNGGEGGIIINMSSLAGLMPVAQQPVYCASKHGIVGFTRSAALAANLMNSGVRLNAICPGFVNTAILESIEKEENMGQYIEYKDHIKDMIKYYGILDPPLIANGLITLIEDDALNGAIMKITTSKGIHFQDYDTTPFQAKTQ
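NADH formation kinetics: reaction with 30 uM PGE2 and 1 mM NAD+ (final), 20 nM enzyme, Tris-HCl pH 8 with Tween 20, after 15 min compound preincubation at room temperature. Fluorescence change, last versus first of five reads.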
LMNA splice mod: modulators of lamin A splicing. Potency, µM (top dose mostly 46.1 µM), for the others: at the top dose ratio change, negative = inhibition, hits mostly inhibitors. AID 1487. HeLa LMNA splicing GFP/RFP minigene ratio, 48 h. 0.01% of 200,000 active; active means well fitted inhibition curve with a large enough effect in the signal ratio, with a control signal flat, not every such curve was filed as active; inconclusive means small, poorly fitted or top-dose-only effect, or effect the other way, or a change in a side signal; the % refers to the signal ratio; further: potency means the concentration at half of the fitted maximal effect
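Read-out is the ratio of GFP to DsRed2 object intensity, acquired by 488 nm laser-scanning cytometry on HeLa lamin A-EGFP minigene reporter cells. Compound incubation 48 hrs at 37 °C in Opti-MEM with 2% FBS; DMSO 0.5% final.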
An asterisk follows results filed as active; ? = inconclusive; . = no result given; [ ] = another dose, or the depositor's remark. Unless noted, the call rests on the fitted dose curve; in most records, active means well fitted inhibition curve with a large enough effect (not every such curve was filed as active); inconclusive means small, poorly fitted or top-dose-only effect, or another doubt; inactive means no such curve, though single readings can be large or run the other way. Unless noted, on the % scale 0 is the no-effect control and ±100 the full control effect.

SMILES	12-hLO inh	PNC inhibitor	ALDH1A1 block	HPGD block	LMNA splice mod
Cc1cc([N+](=O)[O-])nn1CCCC(=O)Nc1sc2c(c1C(N)=O)CCC(C)C2 (centres undefined)	-1%	-13	?	16µM*	-7%
Cn1c(=O)n(CC(=O)N2CCN(c3nnc(-c4ccccc4)c4ccccc34)CC2)c2ccccc21	-2%	-8	-6%	-3%	?
CC(C)NS(=O)(=O)c1ccc(CCC(=O)Nc2ccc3c(c2)OCCO3)cc1	3%	-7	-3%	-5%	-10%
COc1ccc(C(=O)NCC(=O)N=Nc2c(O)n(Cc3ccccc3)c3ccccc23)cc1OC	1%	-17	18µM*	-6%	-6%
COc1cc([N+](=O)[O-])ccc1NC(=O)CSc1nc2ccccc2n1-c1ccccc1	2%	37	10µM*	-9%	-5%
COCCNC(=O)c1ccc(-c2nc(CN3CCc4ccccc43)c(C)o2)cc1	.	.	.	.	5%[46 µM]
Cc1ccc(NC(=O)CCC(=O)N2Cc3ccccc3Oc3ncccc32)cc1	.	.	.	.	11%[46 µM]
CC[C@@H](c1ccccc1)n1c(=O)n2n(c1=O)[C@H]1[C@H](O)[C@H]3O[C@H]3C(=O)[C@H]1CC2	.	.	-1%[13.5 µM]	.	.
CC(C)CNS(=O)(=O)c1ccc(CCC(=O)NCc2ccco2)cc1	5%	0	2µM*	-21%	-2%
CC(=NC1CCCCC1)c1ccccc1O	-14%[11.4 µM]	.	?	-7%	.
Cc1ccc(CN2CCN(/N=C/c3ccc(C(=O)O)cc3)CC2)cc1	20%	61	-10%	-22%	?
O=C1CC(N2CCN(Cc3ccccc3)CC2)C(=O)N1c1ccc2c(c1)OCCO2 (centres undefined)	10%	?	7.1µM*	-5%	1%
COc1ccc(CN(C(=O)Cc2c[nH]c3ccccc23)C(C(=O)NC2CCCCC2)c2ccc(C)o2)cc1 (centres undefined)	-10%	?	6.3µM*	-18%	?
O=C1CC(c2ccc(Cl)cc2)CC(=O)C1CS(=O)(=O)c1ccccc1 (centres undefined)	.	.	7.1µM*	.	.
O=C(NCC1CCCO1)C1c2ccccc2Oc2ccccc21 (centres undefined)	.	.	9%	.	0%[46 µM]
COc1ccc(CCNCC(=O)Nc2ccc(C)c(S(=O)(=O)N(C)C)c2)cc1OC	.	.	16µM*	.	.
O=C(CCCn1c(SCC(=O)NCC2CCCO2)nc2ccccc2c1=O)NCc1ccccc1 (centres undefined)	-1%	27	1%	-9%	6%
CCOC(=O)CSc1nc2c(sc3ccc([N+](=O)[O-])cc32)c(=O)n1Cc1ccco1	0%	-87*	?	-16%	17%
Cc1ccc(S(=O)(=O)N(CC(=O)N2CCC(C(N)=O)CC2)c2cccc(C(F)(F)F)c2)cc1	0%	9	13µM*	-12%	10%
CC(NC(=O)c1nn(C)c(=O)c2ccccc12)c1ccccc1 (centres undefined)	7%	39	16µM*	-10%	-8%
CCCCOc1ccc(C(=O)N2CCN(CCc3ccncc3)CC2)cc1	.	.	.	.	6%[46 µM]
c1ccc(-c2cn3nc4c(nc3n2)CCCC4)cc1	-10%	-6	?	-55%	-4%
CN(C)C(=O)c1ccc(-c2ccc3ncnc(N4CCNCC4)c3c2)cc1	.	.	-17%	.	-15%
N#Cc1c(NC(=O)CCC(=O)O)sc2c1CCCCC2	.	.	14µM*	.	.
CCOc1ccccc1NC(=O)C1CCCN(c2ncnc3onc(-c4ccc(F)cc4)c23)C1 (centres undefined)	.	.	.	.	-5%[46 µM]
SMILES	12-hLO inh	PNC inhibitor	ALDH1A1 block	HPGD block	LMNA splice mod
CN1CCN(c2ccc(NC(=O)c3cccs3)cc2)CC1	.	.	0%	.	19%[46 µM]
COc1ccc([N+](=O)[O-])cc1NC(=O)c1ccco1	.	.	5%	.	.
CSc1ncc(C(=O)NCc2ccc(F)cc2)c(-c2ccccc2)n1	.	.	.	.	17%[46 µM]
CC(CNC(=O)c1ccc2nc(Cc3ccccc3)oc2c1)c1ccccc1 (centres undefined)	.	.	.	.	-8%[46 µM]
CC1=C(C(=O)NCc2cccc(Cl)c2)C2(CCCCCC2)OC1=O	.	.	.	.	-4%[46 µM]
Cc1c(Cl)ccc2c(C(=O)NC(C)c3ccncc3)cc(-c3ccncc3)nc12 (centres undefined)	.	.	1.1µM*	.	.
COc1ccc(OCC(O)CNS(=O)(=O)c2cccc(Cl)c2)cc1 (centres undefined)	.	.	10µM*	.	.
COc1ccc(NC(=O)COC(=O)/C=C/C(=O)OCC(=O)Nc2ccc(OC)c(Cl)c2)cc1Cl	2%	27	11µM*	-14%	-19%
CCCCNC(=O)Cc1c(O)c2ccccc2[nH]c1=O	8%	-112*	?	-25%	4%
c1ccc(Cc2nnc3sc(-c4cccnc4)nn23)cc1	-6%	?	11µM*	14µM*	19%
c1cc2c3c(cccc3c1)NC1(CCCCC1)N2	-7%	36	1%	-11%	17%
CCC(C)OC(=O)c1[nH]c2c(c1C)C(=O)CC(c1ccc(N(C)C)cc1)C2 (centres undefined)	-7%	-23	3.5µM*	-13%	?
N#CNC(=Nc1cccc(F)c1)SCc1cccc(F)c1	1%	-16	6%	-1%	?
Cc1ccc(CSc2nc3c(cc2C#N)CCC3)cc1	-2%	11	7%	-2%	?
Cc1sc2ncnc(OCC(=O)N3CCN(C(=O)c4ccco4)CC3)c2c1C	.	.	3.2µM*	.	-34%[46 µM]
CCOc1nnc(C)c2c(C)n(-c3cccc(OC)c3)nc12	1%	-106*	4%	-7%	-2%
O=C(c1cc(-c2ccccc2)on1)N1CCc2ccccc2C1	.	.	5%	.	.
O=C(C1CCCCC1)N(Cc1cccnc1)c1nc2ccc(Cl)cc2s1	.	.	.	.	-21%[46 µM]
CCN(Cc1ccccc1)C(=O)c1cc2ccc3cccnc3c2[nH]1	.	.	.	.	-25%[46 µM]
CCCN1C(=O)SC(CC(=O)Nc2cccc3ccccc23)C1=O (centres undefined)	1%	-25	22µM*	-5%	0%
Cc1cccc(C)c1N1CCN(C(=O)Cn2cncn2)CC1	.	.	13µM*	.	.
O=C(C1CC1c1ccccc1)N1CCN(c2cccc(Cl)c2)CC1 (centres undefined)	-18%	12	20µM*	-7%	?
COc1ccccc1CNC(=O)C(NC(=O)c1ccccc1C)C(C)C (centres undefined)	.	.	7%	.	.
Cc1[nH]n(-c2ncc(-c3ccccc3)s2)c(=O)c1C(c1ccc(Cl)cc1)C(C#N)C#N (centres undefined)	-3%	12	28µM*	25µM*	?
O=C(NC(=S)Nn1cnnc1)c1cccc(Br)c1	-8%	-27	7.9µM*	22µM*	4%
O=C(Cc1ccc(Cl)cc1)c1c(O)cc(O)cc1O	-9%	.	3%	?	.
CCOC(=O)c1[nH]c2ccccc2c1NC(=O)c1ccc(Br)o1	-4%	-23	-1%	1%	?
Cc1cc([N+](=O)[O-])cnc1N1CCOCC1	-2%	-114*	-3%	-3%	1%
Oc1cc2c(cc1O)[C@H](c1ccccc1)CNCC2	-11%	.	4%	28µM*	.
